# Compounds without any hit were thinned out: in the full panel of roughly 83,000, 20% have a hit.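 Cells were grown in 96-well plates and exposed to the test compound at a single concentration for 48 hours; results are reported as percent growth, with values below 10 considered active.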 A number with no mark means an inactive call. The source made the active and inactive calls.
# Test system: MDA-MB-468 breast
# Assay: NCI-60 one-dose screen, 48 h (100 = growth as untreated, 0 = no growth, -100 = all killed)
# Settings: 10 µM unless noted
row,Structure (SMILES),growth
1,CC(=O)N1Cc2ccccc2C(C)Cc2cc(Cl)ccc21 (stereo unspecified),113%
2,CN(C)c1ccc(/C=C/c2c(F)cccc2F)cc1,81.3%
3,COc1ccc(N=C2NN=C(c3c[nH]c4ccccc34)CS2)cc1OC,10.5%
4,COc1ccc(-c2nn(-c3ccc(NC(=O)Nc4ccc(Cl)c(C(F)(F)F)c4)cc3)cc2-c2ccncc2)cc1Cl,-46.4% (active)
5,CCN(CC)CCCN1C(=O)c2c(c(C)c3c(oc4cc(O)ccc43)c2C)C1=O,102%
6,CCN(CC)c1ccc(/C=N/NC(=O)c2ccc(NS(C)(=O)=O)cc2)c(O)c1,-10.8% (active)
